Data reported in ChEMBL document CHEMBL1961873, “Compounds: GSK PKIS; Assays: Nanosyn kinase panel” (2012).

Key:
[1] = molecular target: Serine/threonine-protein kinase pim-2 (Homo sapiens) (UniProt Q9P1W9); conditions: at 1 µM;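 also: each value is a mean of the inhibition measurements against the kinase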
[2] = molecular target: Serine/threonine-protein kinase pim-3 (Homo sapiens) (UniProt Q86V86); conditions: at 0.1 µM
[3] = molecular target: Serine/threonine-protein kinase pim-3 (Homo sapiens) (UniProt Q86V86); conditions: at 1 µM
[4] = molecular target: T1, MAP kinase-activated protein kinase 5 (Homo sapiens) (UniProt Q8IW41); conditions: at 0.1 µM
T1 sequence (whole entry): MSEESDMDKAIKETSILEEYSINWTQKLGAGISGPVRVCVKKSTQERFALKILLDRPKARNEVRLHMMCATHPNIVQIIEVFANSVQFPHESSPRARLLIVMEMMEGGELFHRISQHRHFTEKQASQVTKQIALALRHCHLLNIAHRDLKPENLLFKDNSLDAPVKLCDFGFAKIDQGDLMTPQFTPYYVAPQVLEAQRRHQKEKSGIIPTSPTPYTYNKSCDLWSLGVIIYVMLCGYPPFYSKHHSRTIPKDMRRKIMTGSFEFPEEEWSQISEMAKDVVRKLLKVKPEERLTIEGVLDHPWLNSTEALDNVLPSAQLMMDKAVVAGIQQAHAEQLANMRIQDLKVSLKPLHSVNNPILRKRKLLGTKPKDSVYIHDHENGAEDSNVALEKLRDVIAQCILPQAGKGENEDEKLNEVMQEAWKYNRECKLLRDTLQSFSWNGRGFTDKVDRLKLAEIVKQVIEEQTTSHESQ

[5] = molecular target: T1, MAP kinase-activated protein kinase 5 (Homo sapiens); conditions: at 1 µM
[6] = molecular target: Serine/threonine-protein kinase SIK1 (Homo sapiens) (UniProt P57059); conditions: at 0.1 µM
Chain of Serine/threonine-protein kinase SIK1 (Homo sapiens) (P57059 whole entry): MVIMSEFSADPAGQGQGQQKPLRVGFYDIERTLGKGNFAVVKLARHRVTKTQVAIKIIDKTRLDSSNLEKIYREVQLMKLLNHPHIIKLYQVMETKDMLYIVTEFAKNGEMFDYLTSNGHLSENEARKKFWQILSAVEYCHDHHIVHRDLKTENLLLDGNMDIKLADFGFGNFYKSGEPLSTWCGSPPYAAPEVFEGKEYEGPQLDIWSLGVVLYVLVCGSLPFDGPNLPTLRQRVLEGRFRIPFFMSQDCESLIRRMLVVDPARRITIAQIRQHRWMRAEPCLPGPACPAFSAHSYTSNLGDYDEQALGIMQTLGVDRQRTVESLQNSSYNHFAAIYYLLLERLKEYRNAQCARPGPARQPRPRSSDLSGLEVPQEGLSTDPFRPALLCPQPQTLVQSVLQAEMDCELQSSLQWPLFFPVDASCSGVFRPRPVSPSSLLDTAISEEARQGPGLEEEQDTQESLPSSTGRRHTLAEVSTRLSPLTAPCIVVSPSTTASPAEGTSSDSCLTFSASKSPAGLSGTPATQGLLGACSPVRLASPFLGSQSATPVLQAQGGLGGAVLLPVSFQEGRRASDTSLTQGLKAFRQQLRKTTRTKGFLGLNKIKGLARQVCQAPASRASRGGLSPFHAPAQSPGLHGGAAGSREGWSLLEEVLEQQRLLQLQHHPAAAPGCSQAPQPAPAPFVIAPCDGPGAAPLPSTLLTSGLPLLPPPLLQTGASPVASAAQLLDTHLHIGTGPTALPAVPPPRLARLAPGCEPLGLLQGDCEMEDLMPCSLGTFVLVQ

[7] = molecular target: Serine/threonine-protein kinase SIK1 (Homo sapiens) (UniProt P57059); conditions: at 1 µM
[8] = molecular target: Serine/threonine-protein kinase SIK2 (Homo sapiens) (UniProt Q9H0K1); conditions: at 0.1 µM
Chain of Serine/threonine-protein kinase SIK2 (Homo sapiens) (Q9H0K1 whole entry, looked up): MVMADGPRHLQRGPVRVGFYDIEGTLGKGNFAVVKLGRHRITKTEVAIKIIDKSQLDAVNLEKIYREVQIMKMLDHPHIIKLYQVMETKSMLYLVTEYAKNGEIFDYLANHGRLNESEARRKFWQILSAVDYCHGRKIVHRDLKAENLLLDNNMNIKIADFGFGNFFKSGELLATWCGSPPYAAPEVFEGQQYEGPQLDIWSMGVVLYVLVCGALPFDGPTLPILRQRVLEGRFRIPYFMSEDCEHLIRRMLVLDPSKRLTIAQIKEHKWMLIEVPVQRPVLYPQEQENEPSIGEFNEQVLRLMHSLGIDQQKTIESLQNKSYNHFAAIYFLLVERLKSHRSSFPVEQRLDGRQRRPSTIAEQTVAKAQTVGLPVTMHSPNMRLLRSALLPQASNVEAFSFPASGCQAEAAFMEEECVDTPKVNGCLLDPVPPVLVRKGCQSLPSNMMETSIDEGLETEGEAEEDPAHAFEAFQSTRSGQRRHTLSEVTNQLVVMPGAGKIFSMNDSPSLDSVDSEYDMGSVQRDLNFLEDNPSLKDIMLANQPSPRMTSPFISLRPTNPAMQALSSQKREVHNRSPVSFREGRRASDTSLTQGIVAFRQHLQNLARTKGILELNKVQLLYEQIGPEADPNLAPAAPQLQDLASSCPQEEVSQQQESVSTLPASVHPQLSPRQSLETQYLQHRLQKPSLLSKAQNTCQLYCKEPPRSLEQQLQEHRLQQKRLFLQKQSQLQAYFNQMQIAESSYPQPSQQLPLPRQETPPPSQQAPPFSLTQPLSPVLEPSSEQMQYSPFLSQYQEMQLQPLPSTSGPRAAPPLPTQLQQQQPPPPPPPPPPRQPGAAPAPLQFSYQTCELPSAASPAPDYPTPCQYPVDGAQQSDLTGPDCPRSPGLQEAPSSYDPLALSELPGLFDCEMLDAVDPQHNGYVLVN

[9] = molecular target: Serine/threonine-protein kinase SIK2 (Homo sapiens) (UniProt Q9H0K1); conditions: at 1 µM
[10] = molecular target: T2, Serine/threonine-protein kinase TBK1 (Homo sapiens) (UniProt Q9UHD2); conditions: at 0.1 µM
T2 sequence (whole entry): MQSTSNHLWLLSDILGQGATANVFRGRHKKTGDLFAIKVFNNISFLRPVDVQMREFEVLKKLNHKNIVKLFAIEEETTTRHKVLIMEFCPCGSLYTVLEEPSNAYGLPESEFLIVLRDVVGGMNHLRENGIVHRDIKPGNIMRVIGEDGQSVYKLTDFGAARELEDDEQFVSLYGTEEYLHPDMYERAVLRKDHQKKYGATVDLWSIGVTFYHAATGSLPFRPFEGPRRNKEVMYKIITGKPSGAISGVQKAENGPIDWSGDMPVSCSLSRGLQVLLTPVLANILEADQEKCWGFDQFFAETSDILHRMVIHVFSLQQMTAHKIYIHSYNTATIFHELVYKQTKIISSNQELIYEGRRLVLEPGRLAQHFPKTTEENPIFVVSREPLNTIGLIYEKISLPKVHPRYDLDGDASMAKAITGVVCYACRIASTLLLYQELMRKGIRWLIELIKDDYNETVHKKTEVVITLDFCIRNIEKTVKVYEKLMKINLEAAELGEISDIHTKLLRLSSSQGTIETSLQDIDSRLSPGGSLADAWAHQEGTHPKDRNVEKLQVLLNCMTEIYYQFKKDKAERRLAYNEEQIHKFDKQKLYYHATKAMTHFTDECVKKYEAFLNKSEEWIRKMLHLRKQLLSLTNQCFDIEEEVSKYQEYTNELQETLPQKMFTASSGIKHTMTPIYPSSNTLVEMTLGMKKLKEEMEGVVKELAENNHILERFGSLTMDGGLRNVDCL

[11] = molecular target: T2, Serine/threonine-protein kinase TBK1 (Homo sapiens); conditions: at 1 µM
[12] = molecular target: T3, Testis-specific serine/threonine-protein kinase 1 (Homo sapiens) (UniProt Q9BXA7); conditions: at 0.1 µM
T3 sequence (whole entry): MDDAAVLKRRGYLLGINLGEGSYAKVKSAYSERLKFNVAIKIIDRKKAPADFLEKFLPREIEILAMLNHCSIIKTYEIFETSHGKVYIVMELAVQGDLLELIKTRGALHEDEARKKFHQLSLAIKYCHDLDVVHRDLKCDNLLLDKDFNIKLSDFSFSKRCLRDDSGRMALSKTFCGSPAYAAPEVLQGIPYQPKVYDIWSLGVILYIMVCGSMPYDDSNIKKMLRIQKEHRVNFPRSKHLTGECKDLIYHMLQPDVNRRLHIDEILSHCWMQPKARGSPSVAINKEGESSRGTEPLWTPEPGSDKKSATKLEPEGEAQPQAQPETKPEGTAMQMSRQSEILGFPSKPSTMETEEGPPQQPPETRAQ

[13] = molecular target: T3, Testis-specific serine/threonine-protein kinase 1 (Homo sapiens); conditions: at 1 µM
[14] = molecular target: T4, Testis-specific serine/threonine-protein kinase 2 (Homo sapiens) (UniProt Q96PF2); conditions: at 0.1 µM
T4 sequence (whole entry): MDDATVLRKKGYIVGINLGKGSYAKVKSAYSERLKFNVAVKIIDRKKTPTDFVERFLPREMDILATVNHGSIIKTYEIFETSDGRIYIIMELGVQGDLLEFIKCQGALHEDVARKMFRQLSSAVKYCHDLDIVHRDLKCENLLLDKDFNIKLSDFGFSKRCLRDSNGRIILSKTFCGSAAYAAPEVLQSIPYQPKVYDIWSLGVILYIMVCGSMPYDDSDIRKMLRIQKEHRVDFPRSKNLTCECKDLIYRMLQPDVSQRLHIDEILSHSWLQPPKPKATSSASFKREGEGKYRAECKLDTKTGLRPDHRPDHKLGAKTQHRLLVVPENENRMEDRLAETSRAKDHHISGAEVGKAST

[15] = molecular target: T4, Testis-specific serine/threonine-protein kinase 2 (Homo sapiens); conditions: at 1 µM
[16] = molecular target: Casein kinase I isoform alpha (Homo sapiens) (UniProt P48729); conditions: at 0.1 µM
Chain of Casein kinase I isoform alpha (Homo sapiens) (P48729 2-337 limits assumed): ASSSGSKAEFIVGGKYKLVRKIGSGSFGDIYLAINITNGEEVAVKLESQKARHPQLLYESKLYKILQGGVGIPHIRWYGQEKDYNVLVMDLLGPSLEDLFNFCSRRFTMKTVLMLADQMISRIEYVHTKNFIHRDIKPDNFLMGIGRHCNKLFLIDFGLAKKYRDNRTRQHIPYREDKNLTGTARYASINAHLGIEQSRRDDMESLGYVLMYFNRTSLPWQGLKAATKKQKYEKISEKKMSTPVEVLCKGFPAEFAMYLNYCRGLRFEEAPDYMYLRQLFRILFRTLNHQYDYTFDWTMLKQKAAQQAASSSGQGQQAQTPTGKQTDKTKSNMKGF

[17] = molecular target: Casein kinase I isoform alpha (Homo sapiens) (UniProt P48729); conditions: at 1 µM
[18] = molecular target: Casein kinase I isoform gamma-1 (Homo sapiens) (UniProt Q9HCP0); conditions: at 0.1 µM
Chain of Casein kinase I isoform gamma-1 (Homo sapiens) (Q9HCP0 whole entry, looked up, canonical isoform): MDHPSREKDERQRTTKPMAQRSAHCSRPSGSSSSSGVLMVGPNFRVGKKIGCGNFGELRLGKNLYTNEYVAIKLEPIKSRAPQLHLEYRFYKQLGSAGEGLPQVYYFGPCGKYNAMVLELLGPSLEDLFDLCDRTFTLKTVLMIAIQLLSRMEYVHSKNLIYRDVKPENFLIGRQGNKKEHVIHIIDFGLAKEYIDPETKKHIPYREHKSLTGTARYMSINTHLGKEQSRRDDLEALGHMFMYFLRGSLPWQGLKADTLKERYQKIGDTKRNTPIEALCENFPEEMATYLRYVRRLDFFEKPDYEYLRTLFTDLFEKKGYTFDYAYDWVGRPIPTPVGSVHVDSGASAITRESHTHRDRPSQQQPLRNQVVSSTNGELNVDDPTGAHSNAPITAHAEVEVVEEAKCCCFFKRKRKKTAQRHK

[19] = molecular target: Casein kinase I isoform gamma-1 (Homo sapiens) (UniProt Q9HCP0); conditions: at 1 µM
[20] = molecular target: Casein kinase I isoform gamma-2 (Homo sapiens) (UniProt P78368); conditions: at 0.1 µM;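 also: values are mean inhibition figures reported as part of the GSK PKIS dataset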
Chain of Casein kinase I isoform gamma-2 (Homo sapiens) (P78368 whole entry, looked up, canonical isoform): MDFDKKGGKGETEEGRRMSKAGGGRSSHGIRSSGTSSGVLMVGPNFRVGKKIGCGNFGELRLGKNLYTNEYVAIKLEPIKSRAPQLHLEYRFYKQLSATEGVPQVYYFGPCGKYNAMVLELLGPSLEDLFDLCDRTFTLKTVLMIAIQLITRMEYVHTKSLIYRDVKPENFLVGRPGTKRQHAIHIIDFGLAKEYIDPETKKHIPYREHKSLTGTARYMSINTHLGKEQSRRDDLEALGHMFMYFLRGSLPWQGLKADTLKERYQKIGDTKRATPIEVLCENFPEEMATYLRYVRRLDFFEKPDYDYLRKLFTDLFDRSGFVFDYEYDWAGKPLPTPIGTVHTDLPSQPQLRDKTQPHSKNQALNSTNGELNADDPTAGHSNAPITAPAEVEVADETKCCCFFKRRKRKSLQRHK

Chain of Serine/threonine-protein kinase pim-2 (Homo sapiens) (Q9P1W9 whole entry, looked up): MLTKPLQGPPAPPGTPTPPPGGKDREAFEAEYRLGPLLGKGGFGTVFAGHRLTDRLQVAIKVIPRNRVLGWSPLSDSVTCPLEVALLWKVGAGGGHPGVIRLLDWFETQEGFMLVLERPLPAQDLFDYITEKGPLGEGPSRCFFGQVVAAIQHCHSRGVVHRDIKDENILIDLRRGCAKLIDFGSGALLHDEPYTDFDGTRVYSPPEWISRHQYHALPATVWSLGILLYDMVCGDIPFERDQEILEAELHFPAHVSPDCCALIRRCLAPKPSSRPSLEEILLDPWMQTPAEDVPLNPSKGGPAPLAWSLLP

`COc1cc2c(cc1Nc1nc(Nc3cccc(F)c3C(N)=O)c3cc[nH]c3n1)N(C(=O)CN1CCN(C(C)C)CC1)CC2` gave an inhibition [1] of 0.2%, an inhibition [2] of 0.01% and an inhibition [3] of 1.84%. The inhibition [4] was 0.57%, the inhibition [5] was 1.03% and the inhibition [6] was 5.86%. The inhibition [7] was 8.52%, the inhibition [8] was 3.09% and the inhibition [9] was 0.18%. The inhibition [10] was 2.33%, the inhibition [11] was 3.05% and the inhibition [12] was 5.1%. For the same molecule, the inhibition [13] was 31.9%, the inhibition [14] was 2.49% and the inhibition [15] was 12.4%. The inhibition [16] was 1.84%, the inhibition [17] was 11.4% and the inhibition [18] was 2.53%. It also gave an inhibition [19] of 5.76% and an inhibition [20] of 2.46%.
For `CC1(C)CC(n2cnc(-c3ccc(F)cc3)c2-c2ccnc(N)n2)CC(C)(C)N1`, the inhibition [1] was 0.96%, the inhibition [2] was -0.62% and the inhibition [3] was 0.93%. For the same molecule, the inhibition [4] was 0.28%, the inhibition [5] was 0.93% and the inhibition [6] was 0.72%. It also gave an inhibition [7] of 3.05%, an inhibition [8] of 1.72% and an inhibition [9] of 1.15%. For the same molecule, the inhibition [10] was 0.42%, the inhibition [11] was 0.35% and the inhibition [12] was 1.43%. It also gave an inhibition [13] of 2.2%, an inhibition [14] of 0.62% and an inhibition [15] of 2.34%. For the same molecule, the inhibition [16] was 12.5%, the inhibition [17] was 58.5% and the inhibition [18] was 0.31%. It also gave an inhibition [19] of 2.25% and an inhibition [20] of 0.35%.
In the case of `CS(=O)(=O)Nc1ccc(-c2ccc3c(NC(=O)C4CC4)n[nH]c3c2)cc1`, the inhibition [1] is reported as 4%, the inhibition [2] is reported as 0.02% and the inhibition [3] is reported as 2.14%. For the same molecule, the inhibition [4] was 0.66%, the inhibition [5] was -1.55% and the inhibition [6] was 3.97%. It also gave an inhibition [7] of 5.51%, an inhibition [8] of 5.95% and an inhibition [9] of 1.37%. It also gave an inhibition [10] of 0.86%, an inhibition [11] of 7.65% and an inhibition [12] of 2.9%. It also gave an inhibition [13] of 2.78%, an inhibition [14] of 0.58% and an inhibition [15] of -0.76%. It also gave an inhibition [16] of -2.5%, an inhibition [17] of 3.8% and an inhibition [18] of 2.55%. For the same molecule, the inhibition [19] was 4.34% and the inhibition [20] was 1.91%.
